# “And” between values parts separate entries of the source, which are not always exact repeats. Identical values can stand only once. Inconclusive results are not listed. Unmarked numbers belong to inactive results. The source made the active and inactive calls. Unless noted, the call rests on the fitted dose curve.
# Assays:
# [1] = AP1 Signaling Pathway (AID 357; active means well fitted curve in either direction with a large enough effect, not every such curve was filed as active;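 further: ME-180 reporter cells stimulated with EGF at its EC50 level; on the % scale 0 is the no-effect control and ±100 the full control effect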); settings: ME-180 (cervical carcinoma) AP-1-bla reporter, EGF-induced, beta-lactamase ratio, 5 h; series mostly up to 17.2 µM
# Method in brief: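 Titration-series screen for positive or negative modulators of EC50 EGF-induced signaling in ME-180 cells carrying an AP-1-driven beta-lactamase reporter. After 5 hours at 37 degrees Celsius, CCF4 460nm/530nm emission ratio gave %Activity; AC50 values derived.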
# [2] = NFAT Signaling Pathway (AID 444; active means well fitted curve in either direction with a large enough effect, not every such curve was filed as active;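 further: carbachol stimulus at about its EC50 of 1 µM final; on the % scale 0 is the no-effect control and ±100 the full control effect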); settings: Jurkat NFAT-bla M1, carbachol, beta-lactamase ratio, 5 h
# Method in brief: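 Read-out: CCF4 FRET ratio (460 nm/530 nm) after 1 h RT dye loading, used for %activity and AC50 from titration series. Cells: Jurkat NFAT-β-lactamase/M1 line, treated with compound plus 1 uM carbachol for 5 h, 37 °C.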
# [3] = Cell Viability - BJ (AID 421); settings: BJ fibroblast viability, qHTS;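 further: potency means the concentration at half of the fitted maximal effect; cells exposed to compound for 40 hours at 37 °C before readout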
# Method in brief: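 Quantitative HTS: ATP depletion in BJ cells after 40 hr compound exposure in complete culture medium, detected with CellTiter-Glo; AC50 from standard Hill fits.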
# [4] = Cell Viability - Jurkat (AID 426;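 active means dose-dependent loss of cell ATP signal giving a full or clear fitted curve, ranked by lower potency value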; further: potency means the concentration at half of the fitted maximal effect); settings: qHTS
# Method in brief: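 Jurkat (clone E6-1, human T-cell leukemia) cells, 5000/well in complete medium, were exposed to compound for 40 hr at 37 °C. Viability was read as intracellular ATP by CellTiter-Glo luminescence; AC50 came from Hill fits of concentration-response data.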
# [5] = Cell Viability - Hek293 (AID 427;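 active means compounds whose dose-response curve shows a full or clear partial loss of cell viability, called from curve shape rather than a numeric limit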;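 further: potency means the concentration at half of the fitted maximal effect; cells exposed to compound for 40 hours at 37 °C before reading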); settings: qHTS
# Method in brief: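 AC50 values derive from Hill-modelled concentration-response of ATP-based luminescence, normalized between DMSO-only and 100 uM tamoxifen controls. Cells were exposed in complete culture medium for 40 hr at 37 °C before detection.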
# [6] = Cell Viability - HepG2 (AID 433); settings: qHTS;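 further: potency means the concentration at half of the fitted maximal effect; potency for ATP loss meaning cytotoxicity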
# Description: NIH Chemical Genomics Center [NCGC]
# NIH Molecular Libraries Screening Centers Network [MLSCN]
# National Institutes of Environmental Health Sciences [NIEHS]
# National Toxicology Program [NTP]
# We have developed a 1536-well cell-based assay for quantitative high throughput screening (qHTS) against a number of cell lines to determine in vitro cytotoxicity of small molecules. This particular assay uses the HepG2 cell line which is derived from hepatocellular carcinoma.
# NCGC Assay Protocol Summary:
# The CellTiter-Glo luminescent cell viability assay (Promega) is a homogeneous method to measure the number of viable cells in culture. The end point readout of this assay is based on quantitation of intracellular ATP, an indicator of metabolic activity, using the luciferase reaction. Luciferase catalyzes the oxidation of beetle Luciferin to oxyluciferin and light in the presence of ATP. The luminescent signal is proportional to amount of ATP present.
# Using the CellTiter-Glo luminescent cell viability assay, the amount of cellular ATP was measured in the HepG2 cell line with complete culture medium following compound treatment for 40 hours. The assay was performed in opaque white Kalypsys 1536-well plates. In the screen, tamoxifen and doxorubicin were used as positive controls. Library compounds were measured for their ability to cause acute toxicity in the cell line, as reflected by a decrease in intracellular ATP levels, in a concentration-dependent manner. Data were normalized to the controls for basal activity (DMSO only) and 100% inhibition (100 uM tamoxifen). AC50 values were determined from concentration-response data modeled with the standard Hill equation.
# qHTS protocol fo CellTiter Glo HepG2 cellular assay
# [Step] [Parameter] [Value] [Description]
# 1. Reagent; 5 uL; 1500 HepG2 cells/well
# 2. Time; 5 hr; 37 °C incubation
# 4. Controls; 23 nL; Tamoxifen 0.34 uM to 100 uM & Doxorubicin 0.02 nM to 100 uM
# 5. Time; 40 hr; 37 °C incubation
# 6. Reagent; 5 uL; CellTiter Glo reagent
# 7. Time; 20 min; Room Temperature
# 8. Detection; Luminescence; Viewlux plate reader
# Keywords: cell viability, cytotoxicity, HepG2 cell line, luminescence, NTPHTS, NTPHTS_NCGC, NIEHS, EPA, DSSTox, MLSMR, MLSCN, NIH Roadmap, qHTS, NCGC
# [7] = Cell Viability - MRC5 (AID 434); settings: MRC5 lung fibroblast viability, qHTS;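 further: potency means the concentration at half of the fitted maximal effect; potency reflects cytotoxicity seen as loss of intracellular ATP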
# Method in brief: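 qHTS cytotoxicity in human lung fibroblast MRC5 cells; 40 hr treatment, 37 °C; cellular ATP by luciferase luminescence; DMSO = 0%, 100 uM tamoxifen = 100% inhibition; Hill-fit AC50.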
# [8] = Cell Viability - SK-N-SH (AID 435); settings: SK-N-SH neuroblastoma cell viability qHTS;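 further: potency means the concentration at half of the fitted maximal effect; compound exposure lasted 40 h at 37 °C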
# Method in brief: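 Cells seeded at 1500 per well and incubated 5 hr at 37 °C. Compound added, then 40 hr at 37 °C. CellTiter-Glo added, 20 min at room temperature, luminescence read.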
# [9] = molecular target: Cytochrome P450 1A2 (Homo sapiens) (UniProt P05177); assay: p450-cyp1a2 (AID 410); settings: recombinant CYP1A2, luciferin-ME demethylation, luminescence; series mostly up to 57 µM; further: potency means the concentration at half of the fitted maximal effect;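 on activity change, negative = inhibition: -100% = full effect of reference inhibitor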
# Method in brief: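 Human CYP1A2 (20nM) demethylated Luciferin-ME at its Km (100uM) in 100mM KPO4. After 10 min compound preincubation, NADPH regeneration ran the reaction 60 min at room temperature. Luciferin was read by luminescence, normalized to 57 uM furafylline.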
# Cytochrome P450 1A2 (Homo sapiens), sequence (P05177 whole entry, looked up): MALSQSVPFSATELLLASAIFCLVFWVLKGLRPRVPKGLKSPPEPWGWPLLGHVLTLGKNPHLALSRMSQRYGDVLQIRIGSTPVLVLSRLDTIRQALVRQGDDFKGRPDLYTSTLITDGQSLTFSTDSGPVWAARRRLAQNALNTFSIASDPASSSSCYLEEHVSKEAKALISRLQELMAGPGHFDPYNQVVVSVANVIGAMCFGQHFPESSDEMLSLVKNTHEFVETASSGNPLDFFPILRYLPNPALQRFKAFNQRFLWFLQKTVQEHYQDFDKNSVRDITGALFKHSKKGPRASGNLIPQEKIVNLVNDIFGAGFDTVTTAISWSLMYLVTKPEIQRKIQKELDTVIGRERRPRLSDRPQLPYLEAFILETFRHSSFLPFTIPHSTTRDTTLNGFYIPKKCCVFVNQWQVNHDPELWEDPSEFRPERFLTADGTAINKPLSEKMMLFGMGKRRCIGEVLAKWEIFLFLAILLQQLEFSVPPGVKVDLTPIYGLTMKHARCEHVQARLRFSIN
structure (smiles),measurement,setting,value
C=C1CC[C@@]2(O)[C@H]3Cc4ccc(O)c5c4[C@@]2(CCN3CC2CC2)[C@H]1O5,outcome,[1],inactive
same,"activity change, negative = inhibition",[2]; at 17.2 µM (top of the series),-9.27%
CCCC(C)(COC(N)=O)COC(=O)NC(C)C (stereo unspecified),Potency,[3],> 92 µM
same,Potency,[4],> 92 µM
same,Potency,[5],> 92 µM
same,Potency,[6],> 92 µM
same,Potency,[7],> 92 µM
same,Potency,[8],> 92 µM
same,"activity change, negative = inhibition",[2]; at 17.2 µM (top of the series),-6.68%
C[C@]12C/C(=C/O)C(=O)C[C@@H]1CC[C@@H]1[C@@H]2CC[C@@]2(C)[C@H]1CC[C@]2(C)O,Potency,[4],54.9 µM (active)
same,Potency,[6],> 92 µM
same,Potency,[7],> 92 µM
N[C@@H](Cc1ccc(N(CCCl)CCCl)cc1)C(=O)O,Potency,[3],> 92 µM
same,Potency,[4],18.3 µM (active)
CCOP(=S)(OCC)Oc1cc(C)nc(C(C)C)n1,Potency,[3],> 92 µM
same,Potency,[4],> 92 µM
same,Potency,[5],> 92 µM
same,Potency,[6],> 92 µM
same,Potency,[7],> 92 µM
same,Potency,[8],> 92 µM
COc1ccc(Cc2nccc3cc(OC)c(OC)cc23)cc1OC,outcome,[1],inactive
same,"activity change, negative = inhibition",[2]; at 17.2 µM (top of the series),-29.4%
CCn1cc(C(=O)O)c(=O)c2ccc(C)nc21,outcome,[1],inactive
same,"activity change, negative = inhibition",[2]; at 17.2 µM (top of the series),-8.77% and -6.5%
same,"activity change, negative = inhibition",[2]; at 38 µM (top of the series),12.2%
c1ccc2c(c1)Nc1ccccc1S2,Potency,[3],> 92 µM
same,Potency,[4],> 92 µM
same,Potency,[5],> 92 µM
same,Potency,[6],> 92 µM
same,Potency,[7],> 92 µM
same,Potency,[8],> 92 µM
CCN(CC)C(=O)N[C@@H]1C=C2c3cccc4[nH]cc(c34)C[C@@H]2N(C)C1,outcome,[1],inactive
same,"activity change, negative = inhibition",[2]; at 38 µM (top of the series),-9.69% and -17.6%
Cc1ncc(CNC(=O)N(CCCl)N=O)c(N)n1,outcome,[1],inactive
same,"activity change, negative = inhibition",[2]; at 38 µM (top of the series),3.51%
CN1C[C@H](CNC(=O)OCc2ccccc2)C[C@@H]2c3cccc4c3c(cn4C)C[C@H]21,outcome,[1],inactive
same,"activity change, negative = inhibition",[2]; at 17.2 µM (top of the series),11.1%
OCCOc1ccccc1,Potency,[3],> 92 µM
same,Potency,[4],> 92 µM
same,Potency,[5],> 92 µM
same,Potency,[6],> 92 µM
same,Potency,[7],> 92 µM
same,Potency,[8],> 92 µM
C#CCN(C)[C@H](C)Cc1ccccc1,Potency,[9],12.6 µM (active)
O=c1[nH]c2ccccc2n1C1CCN(CCCC(c2ccc(F)cc2)c2ccc(F)cc2)CC1,Potency,[9],20 µM (active) and 31.6 µM (active)
NCC(O)c1ccc(O)cc1 (stereo unspecified),Potency,[3],> 92 µM
same,Potency,[4],> 92 µM
same,Potency,[5],> 92 µM
same,Potency,[6],> 92 µM
same,Potency,[7],> 92 µM
same,Potency,[8],> 92 µM
NCC(CC(=O)O)c1ccc(Cl)cc1 (stereo unspecified),outcome,[1],inactive
same,"activity change, negative = inhibition",[2]; at 17.2 µM (top of the series),12.1%
COC1(CS(=O)c2ccccc2)CCN(CCc2c[nH]c3ccc(F)cc23)CC1 (stereo unspecified),Potency,[9],inactive
Oc1ccccc1-c1ccccc1,Potency,[3],> 92 µM
same,Potency,[5],> 92 µM
same,Potency,[6],> 92 µM
same,Potency,[7],> 92 µM
same,Potency,[8],> 92 µM
CC[C@@H](CO)NC(=O)[C@@H]1C=C2c3cccc4c3c(cn4C)C[C@H]2N(C)C1,outcome,[1],inactive
same,"activity change, negative = inhibition",[2]; at 17.2 µM (top of the series),-12.8%
NP(N)(=O)NC(=O)c1ccc(F)cc1,Potency,[9],inactive
O=C1CC[C@@]2(O)[C@H]3Cc4ccc(O)c5c4[C@@]2(CCN3CC2CC2)[C@H]1O5,outcome,[1],inactive
same,"activity change, negative = inhibition",[2]; at 17.2 µM (top of the series),1.18%
CC[N+]1(C)CCCC(OC(=O)C(O)(c2ccccc2)c2ccccc2)C1 (stereo unspecified),outcome,[1],inactive
same,"activity change, negative = inhibition",[2]; at 17.2 µM (top of the series),-75.8% (active)
Oc1ccc(Cl)cc1Cc1ccccc1,Potency,[3],> 92 µM
same,Potency,[4],> 92 µM
same,Potency,[5],> 92 µM
same,Potency,[6],> 92 µM
same,Potency,[8],> 92 µM

# From PubChem BioAssay (NCATS)
